Compound activity: PubChem, Broad Institute
HSF-1 act = increases HSF-1 driven luciferase reporter signal; NIH3T3-HGL HSF-1 luciferase reporter, MG132, 8 h; 100% = twice DMSO control signal; activation, % at 9 µM; 300,000 compounds, 1.7% hits;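 active = mean replicate activation of at least 50% with a set share of replicates each reaching 50%; inconclusive = only one of those two conditions met; inactive = mean below 50% and too few replicates reaching it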;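 note: 0% = median of the neutral control wells and 100% = twice that signal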
MITF act = increases MITF-driven TRPM1 promoter luciferase signal | AID 588334 | 300,000 compounds, 0.75% hits | activation, % at 12.5 µM | SK-MEL-5 TRPM1-promoter luciferase, 24 h; % of positive control, neutral wells = 0;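 active = mean activation of at least 80% with every replicate also reaching 80%; inconclusive = mean reaches 80% but some replicate falls short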;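 note: 0% = neutral control wells and 100% = parthenolide positive control wells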
Wnt act = Wnt/beta-catenin pathway activation. 300,000 compounds, 1.2% hits. activation, % at 9.35 µM. AID 743398. Wnt/beta-catenin reporter cell assay, activator, plate reader; in the data active = activation above about 30%, passing the limit was not always enough; inconclusive = no clear call, values can overlap the other calls;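 note: 0% = neutral control wells and 100% = positive control wells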
esBAF inh = inhibitors of esBAF chromatin remodeling in mouse ES cells. 350,000 compounds, 2% hits. Bmi1-luciferase knock-in reporter, 24 h; 100% = twice the neutral-well signal. reporter increase, % at 12.5 µM; in the data active = activation above about 40%; inconclusive = no clear call, values can overlap the other calls;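 note: 0% = median of the plate's neutral control wells and 100% = double that signal; a rise in the Bmi1 reporter signal indicates esBAF inhibition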
HSF1 inh = HSF1 inhibition; 300,000 compounds, 0.77% hits; NIH3T3-HGL HSE-luciferase, MG132-induced, luminescence 8 h; stronger effect = lower value; activity change, negative = inhibition, % at 7.5 µM (by protocol);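 active = more than half of replicate wells show activity change below -50%, luminescence cut by over half; inconclusive = some wells, but at most half, below -50%; inactive = no replicate well below -50%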;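 note: luciferase reports HSF-1 transcriptional activity via heat shock element; 0% = median of DMSO wells and -100% = zero luminescence signal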
The depositor's hits bear a star; ? = inconclusive; nt = not tested or not shown. An excerpt weighted towards active compounds, which were near 3.8% of everything screened.

SMILES	HSF-1 act	MITF act	Wnt act	esBAF inh	HSF1 inh
CCOC(=O)Cc1csc(NC(=O)c2ccc(C)o2)n1	6	14	nt	15	4
N#Cc1c(NC(=O)CSc2nnc(-c3ccccc3)o2)sc2c1CCCC2	76*	11	1	nt	52
COc1cc(OC)cc(C(=O)c2c(C)c(C#N)c3ccccn23)c1	-19	nt	-6	-50	-8
C=CCSc1nc2ccccc2n1C(=O)/C=C/c1cc(OC)c(OC)c(OC)c1	-63	-86	-1	nt	-64*
CCOC(=O)C1=CN(Cc2ccc(OC)cc2)C=C(C(=O)OCC)C1c1cccs1	51*	-6	-3	nt	26
CCOc1cc(-c2ccccc2)nc(N)n1	2	24	nt	47*	-2
C[C@@H]1CN([C@@H](C)CO)C(=O)c2cc(N(C)C)ccc2O[C@@H](C)CCCCO[C@H]1CN(C)Cc1ccccc1	nt	nt	nt	-6	nt
CN1C(=O)c2cc(NC(=O)Nc3ccccc3F)ccc2OC[C@@H]2O[C@@H](CC(=O)O)CC[C@@H]21	nt	nt	nt	-3	nt
C[C@H]1CCCCO[C@H](CN(C)C(=O)Nc2ccc3c(c2)OCO3)[C@@H](C)CN([C@@H](C)CO)C(=O)c2cc(NS(=O)(=O)c3ccccc3)ccc2O1	nt	nt	nt	-2	nt
O=C(N/N=C/c1ccc(Br)s1)c1ccncc1	-7	-7	-2	nt	1
CSCCC(NC(C)=O)C(=O)Oc1ccc2c3c(c(=O)oc2c1)CCCC3 (stereo not drawn)	nt	nt	3	-1	nt
O=C(c1cnn(-c2ccccc2)c1)c1cc(Br)ccc1O	nt	nt	6	5	nt
C[C@@H](O)C#Cc1cnc2c(c1)C(=O)N([C@@H](C)CO)C[C@H](C)[C@@H](CN(C)Cc1ccccn1)O2	nt	nt	nt	6	nt
C[C@H](CO)N1C[C@H](C)[C@H](CN(C)S(=O)(=O)c2ccc(C#N)cc2)Oc2ncc(-c3ccc(F)cc3)cc2C1=O	nt	nt	nt	1	nt
C/C=C/c1cnc2c(c1)C(=O)N([C@@H](C)CO)C[C@@H](C)[C@H](CN(C)C(=O)C1CCOCC1)O2	nt	nt	nt	-4	nt
O=C([C@H]1[C@H](CO)[C@H]2Cn3c(ccc(-c4cccnc4)c3=O)[C@@H]1N2Cc1ccncc1)N1CCOCC1	nt	nt	nt	-1	nt
CO[C@H]1CN(C)C(=O)c2cc(NC(=O)c3cc(C)on3)ccc2OC[C@@H](C)N(C)C[C@H]1C	nt	nt	nt	3	nt
COc1ccc(NC(=O)Nc2ccc3c(c2)[C@H]2C[C@@H](CC(=O)NCc4ccccn4)O[C@@H](CO)[C@H]2O3)cc1	nt	nt	nt	-2	nt
c1ccc(-c2nc(NCc3cccnc3)c3oc4ccccc4c3n2)cc1	76*	-14	0	5	55
Cc1cc(C)c2cc(CN(CCN(C)C)C(=O)Nc3ccccc3Cl)c(=O)[nH]c2c1	-60	8	0	nt	-50*
CC(=O)c1ccc(-c2nnc(CCC(=O)N(C)Cc3cccc4cnccc34)o2)s1	-12	-3	-1	nt	-9
COC(=O)c1sc(NC(=O)c2ccoc2C)nc1C	48	nt	10	49*	21
O=[N+]([O-])c1ccccc1CCc1cnc(Cl)s1	-70	12	1	3	-63*
COc1ccc(CCN2CC(C(=O)NCc3cc(C)on3)CCC2=O)cc1 (stereo not drawn)	74*	-1	-2	4	30
C#CCNC(=O)/C=C/c1ccc(C)cc1	7	91*	27	32	5
SMILES	HSF-1 act	MITF act	Wnt act	esBAF inh	HSF1 inh
COC(=O)CN1C(=O)Nc2ccc(Cl)cc2C1c1ccccc1 (stereo not drawn)	12	8	-2	7	7
CCOc1ccc2[nH]cc(C(=O)NCc3ccccc3)c(=O)c2c1	13	7	-1	17	6
C[C@H](CO)N1C[C@H](C)[C@H](CN(C)Cc2ccc(Oc3ccccc3)cc2)Oc2ccc(NS(C)(=O)=O)cc2CC1=O	nt	nt	nt	2	nt
C[C@@H]1CN([C@@H](C)CO)C(=O)c2cc(C#CC3(O)CCCC3)cnc2O[C@@H]1CN(C)C(=O)C1CCC1	nt	nt	nt	6	nt
C[C@H](NC(=O)C[C@@H]1C[C@H]2c3cc(NC(=O)NC4CCCCC4)ccc3O[C@H]2[C@@H](CO)O1)c1ccccc1	nt	nt	nt	-6	nt
O=C(COC(=O)c1cccs1)c1ccc2ccccc2c1	20	nt	32*	42*	-1
COc1ccc(-c2cc(C(=O)N3CCCCC3)no2)cc1OC	2	61	-4	59*	4
CC(=O)c1sc(-c2ccccc2)cc1N	-8	nt	16	nt	-3
O=C(COc1ccc2c(c1)CCC2)N1CCc2ccccc21	50	nt	60*	78*	38
